The subject of the experiment is VDR:RXRa (NR concentration 270 nM, RXRa partner concentration 90 nM). Nature of the experiment: PBM binding z-score (relative to random genomic background probes); higher = stronger binding; sequences stand for … in GC…GCGATTGACAGCGTAGAATGAAGG
Here is the method:
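Protein-binding microarray (Agilent 4x180K custom design, double-stranded 60-nt probes: 5' GC cap, 34-nt variable region, 24-nt constant primer region; full probe sequence given). Purified or IVT nuclear receptor:RXRα heterodimers (3:1 NR:RXRα, mostly 270:90 nM) or homodimers were incubated for 1 h in PBS with 2% milk and no ligand, then detected with Alexa488 antibodies. Fluorescence from o1-orientation probes (~5 replicates averaged) was converted to z-scores against 500 random hg19 background probes. Variable regions are seed direct-repeat (DR0–DR5) sites, all their single-nucleotide variants and half-site ablations.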
In the case of AGCACGAGGGCAATGAGTTGATAGCACGGGTGGC, the PBM binding z-score stood at 5.06. Sequence CCTAGTTGGTCAAGAGGTCACACACCGGATATGA yielded a PBM binding z-score of 4.64.

With CCGACTGGGGCAGAAAGGTTTCCATACCATCCGG, the PBM binding z-score was -0.642. ACTATTAGTTGAGACGAGGGCATCCGATAGGTTG yielded a PBM binding z-score of 0.918. As for TCGCGGAGGACACGAAGGTCAGAGCTTTCCAGAG, the figure is 2.1.

For TCTATTAGTTGATTAGGGCATCCGAAACAGCGGA, the PBM binding z-score was 0.719.

Consider ACTAGCAGGCCAAGTTTGGGTCACTTAAACAAAG, for which the PBM binding z-score was 0.715. With CGTCCAACGTCAATGCTAGGTCAGTGAAAGCATT, the PBM binding z-score stood at 0.103.

Regarding CGTCCAAGCTCAAAGGTCAGTGAAGAGATGACGG, the PBM binding z-score was 2.31.

In turn, CAAACTAGGTCACGAAAGTTCAAAGTCGAATGAC gave a PBM binding z-score of 7.01. As for ATACCAAGGTGATCGTGGGGTCGTTGATACTAAC, the figure is 3.44; as for CAAACTAGGTCAAGGTCATAGTCGGTTTGTGCCA, 5.01. CCGACCGGGGCAGAAAGGTTACCATACCATCCGG returned a PBM binding z-score of 1.5.

GCGACTGGGGCATCAGCAGGTTACGATAACTTAA showed a PBM binding z-score of 0.0769.

The sequence TCTAGTAGATCAACAGGAGGTTAAGAAAGATCGA displayed a PBM binding z-score of 0.713. TCATATAGGTAAGTGCTAGGTGAAAGTCCGATCT displayed a PBM binding z-score of 0.679. Then GCTGCTAGGTTAGGTTGGTCAGCTAACGGGTACG, with -0.323; and GCTAGTTGGTCAGTAAAAGGTCAGACACCGGTCG, with 2.38.

For the sequence TCTATTAGTCGAAGGGCAACCGACGAGTCCGTTT, the PBM binding z-score stood at 0.789. For the sequence TCTTGTAGATCAGCAGGTTAAGAACGCTGGCCAA, the PBM binding z-score stood at 0.123. CCTAGTTGGTCAGGAGGTCACACATCGGATATGA registered a PBM binding z-score of 3.76. Then AGTCAAAGTTCATCTAAGTAACGTAAGATATGCT, with 4.76; and CCAGACAGGTGAGAAGGTAAGTCAGCCTCGATTA, with -0.106. Sequence ATCTCTAGGTAACAAGTTTAGTGAAAGAGAGGAC gave a PBM binding z-score of 0.823.

TAGCCTAGGTCAGATCGGGCCAGAATACGCTATA registered a PBM binding z-score of 0.522.

AGTACGAGGGCACGCTGAGTTGATAGCAGAGTAG showed a PBM binding z-score of 2.29. For the sequence TCATATACGTAAATGCTAGGTGAAAGTCCGATCT, the PBM binding z-score was determined as 0.839. In turn, GCTTACGGGTCAAAGATTATAGCATGAATAGAAT yielded a PBM binding z-score of 3.28.

Turning to GTACCAAGGTGAATAGGGCGTTGATGAGTAGGCG, the PBM binding z-score is -0.176. As for TCTTGTAGATCAAGCAGGTTAAGAACGCCTGAGT, the figure is 0.768; as for TCTTGTAGATCAAAGGTAAAGAAAGCCGAAGCCT, 0.385; as for ACTCGTAGGACAAAGGTCAGAGCTACGCCAGTGA, 2.89. Then TCTCGGAGGACACGAATGTCAGAGCTTTCCAGAG, with -0.117; and ACTAGCAGGTCAAGTTTGGGTCACTCAAACAAAG, with 4.68; and TAGCCTAGGTCATTCAGGGGACAGTATAGAAAGC, with 3.56.

As to ACTAGCAGGCCTAGTTTGGGTCACTCAAACAAAG, the PBM binding z-score is -0.0369. Regarding ACTTACGGATCAACGAGGTTATAGCACGCGTATA, the PBM binding z-score was determined as 4.59. As for ACTATTAGTTGACTTGGGGCAACCGATACGACGC, the figure is 0.274; as for AAAACGAGGGCAATGAGTTGATAGCACGGGTGGC, 5.46; as for TAGCCTAGGTCCGATCGGGCCAGTATACGCTATA, -0.91.

The record behind these values is the supplement of paper PMC6555819.
